VDR inhibitor: vitamin D3 receptor (human) inhibition | P11473 | VDR-SRC2-3 peptide fluorescence polarization, 2 h | 0.93% of 400,000 active | Potency, µM, for the others: max response, negative = inhibition, actives largely listed as inhibitors | AID 504847; further: potency means the concentration at half of the fitted maximal effect; on the % scale 0 is the no-effect control and ±100 the full control effect
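Two reagent solutions held at 4 deg C in the dark were dispensed, compounds pinned at 23 nl, and the mixture incubated 2 h at room temperature. Read-out: fluorescence polarization of VDR–SRC2-3 peptide binding.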
PLK1 PBD block: inhibitors of human PLK1 polo-box domain binding. P53350. Plk1 PBD binding of FITC phosphopeptide, fluorescence polarization. Potency, µM, for the others: max response, negative = inhibition, hits mostly inhibitors. 2.8% of 360,000 active; further: potency means the concentration at half of the fitted maximal effect; series mostly up to about 57 µM; on the % scale 0 is the no-effect control and ±100 the full control effect; nearly all actives have a fitted effect of over 65% in size
KCNH2 3.1 block: KCNH2 3.1 (human) potassium channel inhibition; U2OS KCNH2 3.1, thallium flux FluxOr; hits give low values; activity change, % (tested at about 1.8 µM); 0.95% of 340,000 active;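 active means maximum activity change below -70%; inconclusive means maximum activity change from -70% to -50%; inactive means maximum activity change above -50%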;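 further: thallium influx rate constant from kinetic fluorescence after stimulation buffer; on the % scale 0 is the no-effect control and ±100 the full control effect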
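Channel expression came from 3.1 mutant virus (1.77 x 10^8 /mL) applied to suspended U2OS cells for 4 h. Flux was tracked with FluxOr dye plus Red40 quencher, and kinetic rate constants normalized to controls.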
KCNH2 WT inh: blocks the wildtype human KCNH2 potassium channel | Q12809 | U2OS, BacMam KCNH2, thallium flux FluxOr; hits give low values | activity change, % at 1.84 µM | 0.37% of 340,000 active;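 active means maximum activity change below -70%; inconclusive means maximum activity change between -70% and -50%; inactive means maximum activity change above -50%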; further: on the % scale 0 is the no-effect control and ±100 the full control effect
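U2OS cells transduced with wild-type KCNH2 virus are loaded with FluxOr dye for 45 min, and thallium flux is measured in kinetic reads before and after stimulation buffer. Rate constants are normalized to DMSO controls.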
CBFb-RUNX1 inh: inhibitors of human CBF-beta and RUNX1 interaction; Q01196+Q13951; AlphaScreen CBFb-His/RUNX1-biotin binding, biochemical; Potency, µM (highest dose often 59.8 µM), inactives show top-dose activity, negative = inhibition, hits mostly inhibitors; 230,000 tested, under 10 active; further: % of control where 0% means no effect
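AlphaScreen proximity signal reports loss of binding between His-tagged CBF-beta and biotin-labelled RUNX1, each at 30 nM. Proteins are pre-associated for 20 minutes, compounds added for 15 minutes, then beads for 90 minutes, all at ambient temperature.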
MBNL1-CUG inh: blocks human MBNL1 binding to CUG repeat RNA. TR-FRET MBNL1-His/biotin-(CUG)12 binding, 665/545 ratio. Potency, µM (doses to about 57.5 µM), without a hit: at the highest dose activity change, negative = inhibition, most hits filed as inhibitors. 0.036% of 280,000 active. AID 2675; active means well fitted inhibition curve with a large enough effect in the signal ratio, with a control signal flat, not every such curve was filed as active; inconclusive means small, poorly fitted or top-dose-only effect, or effect the other way, or a change in a side signal; inactive means no such curve, though single readings can be large or run the other way; the % refers to the signal ratio; further: potency means the concentration at half of the fitted maximal effect; on the % scale 0 is the no-effect control and ±100 the full control effect
Target sequence (Q9NR56 whole entry, looked up): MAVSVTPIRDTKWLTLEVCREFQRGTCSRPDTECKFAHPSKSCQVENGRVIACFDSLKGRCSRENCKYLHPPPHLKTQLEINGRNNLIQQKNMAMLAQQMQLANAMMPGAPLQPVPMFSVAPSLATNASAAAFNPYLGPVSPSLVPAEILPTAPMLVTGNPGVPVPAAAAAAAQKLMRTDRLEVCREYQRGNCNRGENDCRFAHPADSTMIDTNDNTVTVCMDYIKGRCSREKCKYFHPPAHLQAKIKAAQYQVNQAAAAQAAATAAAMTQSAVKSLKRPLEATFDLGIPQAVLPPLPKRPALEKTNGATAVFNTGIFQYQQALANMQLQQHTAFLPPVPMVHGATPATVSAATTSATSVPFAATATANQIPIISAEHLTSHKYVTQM
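Ratiometric TR-FRET (665 over 545 nm, excitation 340 nm) tracks disruption of MBNL1-His/biotin-(CUG)12 complex after 60 min at room temperature, with compounds at 92 nM to 58 uM final.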
Active calls of the source: *; [ ] = another dose, or the depositor's remark. Rows were chosen to be rich in hits. Some 3.8% of all compounds tested hit in one or more screens of this group. Unless noted, the call rests on the fitted dose curve; in most records, active means well fitted curve in the direction sought with a large enough effect; inconclusive means small, poorly fitted or top-dose-only effect, or another doubt; inactive means no such curve, though single readings can be large; an effect the other way counts as inactive or inconclusive.

How did COc1ccc(CCN2CCC[C@H](CN3CCc4cc(OC)c(OC)cc4CC3=O)C2)cc1OC do in these assays?
VDR inhibitor: 1%; CBFb-RUNX1 inh: inconclusive

How did CCCCN(C)C1=CC2=CC(=C(C#N)C#N)CCC2CC1 (stereo unspecified) do in these assays?
VDR inhibitor: -12%; PLK1 PBD block: -184%; KCNH2 3.1 block: -102*; KCNH2 WT inh: -87*; CBFb-RUNX1 inh: 19%

How did CN(C)c1ccc(C(=O)OCc2ccccc2)cc1 do in these assays?
VDR inhibitor: -4%; PLK1 PBD block: -12%; KCNH2 3.1 block: -16; KCNH2 WT inh: -5; CBFb-RUNX1 inh: 21%; MBNL1-CUG inh: 1%

What do the screens show for `CCSc1nnc(-c2sc3nnc(-c4ccccc4)c(-c4ccccc4)c3c2N)o1`?
VDR inhibitor: 20%; PLK1 PBD block: 15µM*; KCNH2 3.1 block: -19; KCNH2 WT inh: -16; CBFb-RUNX1 inh: 16%; MBNL1-CUG inh: 14%

How did CC1CC(C)(C)NC(=O)O1 (stereo unspecified) do in these assays?
VDR inhibitor: 0%; PLK1 PBD block: -2%; KCNH2 3.1 block: 9; KCNH2 WT inh: 1; CBFb-RUNX1 inh: 9%; MBNL1-CUG inh: -1%

How did Cc1ccc(N2CCN(C(=O)c3cn(CC4CCCCC4)nn3)C(C)C2)cc1 (stereo unspecified) do in these assays?
VDR inhibitor: -11%; PLK1 PBD block: -3%; KCNH2 3.1 block: -71*; KCNH2 WT inh: -6

What do the screens show for `CCOC(=O)C(CC)N1CCN(Cc2ccc(F)cc2)C(=O)C1=O` (stereo unspecified)?
VDR inhibitor: 12%

Results for Clc1cccc(-c2nnc(SC/C=C/c3ccccc3)n2Cc2ccco2)c1 ?
VDR inhibitor: -6%; PLK1 PBD block: -11%; KCNH2 3.1 block: -98*; KCNH2 WT inh: -17; CBFb-RUNX1 inh: -1%; MBNL1-CUG inh: -2%

How did c1ccc(-c2nn3c(Cn4nnc5ccccc54)nnc3s2)cc1 do in these assays?
VDR inhibitor: -79%; PLK1 PBD block: 13µM*; KCNH2 3.1 block: -19; KCNH2 WT inh: 2; CBFb-RUNX1 inh: 2%; MBNL1-CUG inh: -14%

What do the screens show for `CC1CCCCC1NC(=O)/C(C#N)=C/c1ccc(F)c(F)c1` (stereo unspecified)?
VDR inhibitor: 6%; PLK1 PBD block: -3%; KCNH2 3.1 block: -4; KCNH2 WT inh: -3; CBFb-RUNX1 inh: 11%; MBNL1-CUG inh: 16%

What do the screens show for `OCC1(CCOc2ccccc2)CCN(Cc2ccc(OC(F)F)cc2)CC1`?
VDR inhibitor: 11%; PLK1 PBD block: -19%; KCNH2 3.1 block: -111*; KCNH2 WT inh: -131*; MBNL1-CUG inh: -6%

How did O=C(NNc1ccc(F)cc1F)c1cccs1 do in these assays?
VDR inhibitor: -14%

What do the screens show for `CC1CC(C)(C)NC(=S)S1` (stereo unspecified)?
VDR inhibitor: 5%; PLK1 PBD block: 24µM*; KCNH2 3.1 block: -11; KCNH2 WT inh: 4; CBFb-RUNX1 inh: 6%; MBNL1-CUG inh: -7%

What do the screens show for `C=CCNC(=S)Nc1ccc(N(C)C)cc1`?
VDR inhibitor: 79µM*; PLK1 PBD block: -24%; KCNH2 3.1 block: 8; KCNH2 WT inh: -6; CBFb-RUNX1 inh: 2%; MBNL1-CUG inh: 7%

What do the screens show for `CN(C)C(=O)COC(=O)c1cccnc1Nc1ccccc1F`?
VDR inhibitor: -13%; PLK1 PBD block: -21%; KCNH2 3.1 block: 4; KCNH2 WT inh: -1; CBFb-RUNX1 inh: 0%; MBNL1-CUG inh: 2%

Results for COc1ccc2[nH]c3c(c2c1)CCN1C(=O)C(CC(=O)NCc2ccco2)C[C@H](C(=O)N2CCOCC2)[C@@]31C (stereo partly specified) ?
VDR inhibitor: -12%; PLK1 PBD block: -7%; KCNH2 3.1 block: 4; KCNH2 WT inh: -6

Results for CCN1C(=O)[C@H]2[C@@H](c3ccc(C)cc3)N3C(=O)N(c4cccc(Br)c4)C(=O)[C@@]3(C)[C@H]2C1=O ?
VDR inhibitor: -8%; PLK1 PBD block: 3%; KCNH2 3.1 block: -80*; KCNH2 WT inh: -12

What do the screens show for `Cc1cc(=O)n(CC(=O)N2CCCCC2)c2c1c(C)nn2C`?
VDR inhibitor: 13%

What do the screens show for `Cc1cc(F)ccc1Nc1nc2ccc(Cl)cc2n2cnnc12`?
VDR inhibitor: 3%

How did C/C=C/Cn1c(SCCCc2ccccc2)nc2c1c(=O)[nH]c(=O)n2C do in these assays?
VDR inhibitor: 11%; PLK1 PBD block: -18%; KCNH2 3.1 block: -20; KCNH2 WT inh: 3; CBFb-RUNX1 inh: 4%; MBNL1-CUG inh: -1%

What do the screens show for `Cc1nn(-c2ccccc2)c2nc(-c3ccncc3)cc(C(=O)NCc3ccco3)c12`?
VDR inhibitor: -19%; PLK1 PBD block: 30µM*; KCNH2 3.1 block: -7; KCNH2 WT inh: -6; CBFb-RUNX1 inh: -1%; MBNL1-CUG inh: 12%

What do the screens show for `CC#CCN1c2ccccc2[C@]23C[C@@H](C(=O)OC)N(C(=O)CC(C)C)C2=NC(C(=O)OC)=C(C(=O)OC)[C@H]13`?
CBFb-RUNX1 inh: 11%[13.1 µM]

Results for Cc1ccc(NC2=C(Cl)C(=O)c3ccccc3C2=O)cc1 ?
VDR inhibitor: -8%; PLK1 PBD block: -3%; KCNH2 3.1 block: -34; KCNH2 WT inh: -13; CBFb-RUNX1 inh: -2%; MBNL1-CUG inh: inconclusive

What do the screens show for `CCOC(=O)C1CCN(C(=O)c2ccc3c(c2)N=C(CC)c2cc(C)ccc2S3)CC1`?
VDR inhibitor: -8%

Results for COc1ccc(OC)c2sc(Cl)nc12 ?
VDR inhibitor: 12%; PLK1 PBD block: 19µM*; KCNH2 3.1 block: -22; KCNH2 WT inh: 5; CBFb-RUNX1 inh: 19%; MBNL1-CUG inh: 19%

Results for COc1ccc(NC(=O)c2c(C)oc3ccc(O)c(CN4CCCCCC4)c23)cc1 ?
VDR inhibitor: 15%

How did CN(C)c1cccc2c(S(=O)(=O)Nc3ccccn3)cccc12 do in these assays?
VDR inhibitor: 4%; PLK1 PBD block: -2%; KCNH2 3.1 block: -11; KCNH2 WT inh: 3; CBFb-RUNX1 inh: 4%; MBNL1-CUG inh: -1%

Results for COc1ccc(NC(=O)CSc2[nH]c(=O)cc(C)c2C#N)cc1OC ?
VDR inhibitor: 8%; PLK1 PBD block: -9%; KCNH2 3.1 block: -12; KCNH2 WT inh: -1; CBFb-RUNX1 inh: 14%; MBNL1-CUG inh: 6%

Screening data deposited in PubChem by National Center for Advancing Translational Sciences (NCATS).
